The supplement of paper PMC7724964

How the values were obtained:
Test in all cases: phage ELISA signal ratio (GST-PRM binding over GST background); higher = stronger binding of peptide-phage to the PRM
[1] = biological target: T1, ZGPAT 120-268 zf-CCCH+TUDOR (domain begin residue: 120, domain end residue: 268), Q8N5A5
T1 chain: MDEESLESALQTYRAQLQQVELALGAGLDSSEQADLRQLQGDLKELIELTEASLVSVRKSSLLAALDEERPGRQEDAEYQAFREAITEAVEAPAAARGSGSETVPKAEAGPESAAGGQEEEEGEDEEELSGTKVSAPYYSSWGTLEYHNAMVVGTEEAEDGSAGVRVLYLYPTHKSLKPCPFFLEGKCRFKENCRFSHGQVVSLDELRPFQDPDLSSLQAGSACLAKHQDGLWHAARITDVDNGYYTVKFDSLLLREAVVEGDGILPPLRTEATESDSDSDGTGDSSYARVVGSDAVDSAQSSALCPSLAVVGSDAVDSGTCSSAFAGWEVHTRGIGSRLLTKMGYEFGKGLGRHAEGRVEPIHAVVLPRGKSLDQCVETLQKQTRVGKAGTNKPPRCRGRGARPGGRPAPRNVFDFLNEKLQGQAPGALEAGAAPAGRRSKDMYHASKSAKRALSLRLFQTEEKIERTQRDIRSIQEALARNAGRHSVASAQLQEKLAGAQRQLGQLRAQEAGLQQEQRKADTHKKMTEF
How it was run: (§1)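 Approximately 48 individual clones from selection rounds 4 and 5 were tested by phage ELISA, and those scoring positive were sequenced. They came from five rounds of selecting an M13 phage library of randomized, cysteine-free, glycine-flanked hexadecapeptides on the gene-8 major coat protein against human peptide recognition domains fused to the C-terminus of glutathione S-transferase (GST) in 96-well plates. Each figure in the table is the ELISA signal on the GST-domain fusion relative to the signal on GST alone.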

[2] = biological target: WDR5 20-334 WD40 (domain begin residue: 20, domain end residue: 334), P61964
How it was run: as §1

[3] = biological target: T2, WDR74 1-387 WD40 (domain begin residue: 1, domain end residue: 387), Q6RFH5
T2 chain: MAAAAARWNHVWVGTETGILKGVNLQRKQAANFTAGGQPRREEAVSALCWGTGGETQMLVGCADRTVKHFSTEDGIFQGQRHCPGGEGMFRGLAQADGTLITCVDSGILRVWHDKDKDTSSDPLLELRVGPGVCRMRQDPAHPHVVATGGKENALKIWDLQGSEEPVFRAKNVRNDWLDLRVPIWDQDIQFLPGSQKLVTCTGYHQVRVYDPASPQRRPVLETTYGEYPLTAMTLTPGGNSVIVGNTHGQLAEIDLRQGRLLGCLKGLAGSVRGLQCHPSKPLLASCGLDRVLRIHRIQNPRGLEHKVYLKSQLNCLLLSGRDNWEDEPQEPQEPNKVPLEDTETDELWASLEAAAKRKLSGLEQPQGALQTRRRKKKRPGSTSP
How it was run: as §1

[4] = biological target: T3, YWHAH 2-246 14-3-3 (domain begin residue: 2, domain end residue: 246), Q04917
T3 chain: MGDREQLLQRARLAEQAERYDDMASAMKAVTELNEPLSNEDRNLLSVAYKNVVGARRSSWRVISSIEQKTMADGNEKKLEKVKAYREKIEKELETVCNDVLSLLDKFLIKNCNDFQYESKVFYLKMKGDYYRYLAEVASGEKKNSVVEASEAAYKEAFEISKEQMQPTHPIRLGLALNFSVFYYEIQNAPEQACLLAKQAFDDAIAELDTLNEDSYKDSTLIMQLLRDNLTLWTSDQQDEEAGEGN
How it was run: as §1

[5] = biological target: T4, YWHAG 1-247 14-3-3 (domain begin residue: 1, domain end residue: 247), P61981
T4 chain: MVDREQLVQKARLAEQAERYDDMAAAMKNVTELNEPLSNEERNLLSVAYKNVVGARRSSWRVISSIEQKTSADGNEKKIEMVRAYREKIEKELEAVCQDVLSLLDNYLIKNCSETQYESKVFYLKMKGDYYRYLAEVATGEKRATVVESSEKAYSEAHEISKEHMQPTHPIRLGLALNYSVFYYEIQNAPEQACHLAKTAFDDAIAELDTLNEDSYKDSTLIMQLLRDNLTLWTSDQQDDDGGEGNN
How it was run: as §1

[6] = biological target: T5, YWHAZ 1-245 14-3-3 (domain begin residue: 1, domain end residue: 245), P63104
T5 chain: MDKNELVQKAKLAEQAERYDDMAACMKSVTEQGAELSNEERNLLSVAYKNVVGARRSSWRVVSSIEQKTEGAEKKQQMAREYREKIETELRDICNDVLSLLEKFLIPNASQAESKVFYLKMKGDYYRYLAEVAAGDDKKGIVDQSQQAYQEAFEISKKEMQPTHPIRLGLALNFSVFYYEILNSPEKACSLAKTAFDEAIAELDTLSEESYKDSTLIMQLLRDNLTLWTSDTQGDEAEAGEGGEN
How it was run: as §1

[7] = biological target: T6, YWHAB 1-246 14-3-3 (domain begin residue: 1, domain end residue: 246), P31946
T6 chain: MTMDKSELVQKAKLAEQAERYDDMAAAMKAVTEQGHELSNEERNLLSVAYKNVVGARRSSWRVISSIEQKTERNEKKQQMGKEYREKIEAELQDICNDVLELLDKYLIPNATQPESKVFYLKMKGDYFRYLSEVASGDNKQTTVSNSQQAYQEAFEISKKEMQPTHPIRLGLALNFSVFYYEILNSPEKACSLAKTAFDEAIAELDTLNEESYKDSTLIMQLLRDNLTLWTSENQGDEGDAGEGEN
How it was run: as §1

[8] = biological target: T7, YWHAE 1-255 14-3-3 (domain begin residue: 1, domain end residue: 255), P62258
T7 chain: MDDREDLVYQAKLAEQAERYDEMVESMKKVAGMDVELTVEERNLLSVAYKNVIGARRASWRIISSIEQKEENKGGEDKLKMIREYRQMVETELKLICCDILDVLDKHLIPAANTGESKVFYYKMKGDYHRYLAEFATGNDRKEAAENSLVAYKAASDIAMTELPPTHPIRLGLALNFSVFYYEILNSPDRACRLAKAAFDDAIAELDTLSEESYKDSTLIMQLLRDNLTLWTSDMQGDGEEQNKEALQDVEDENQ
How it was run: as §1

Binder: DYMSQLWDHMSVDIYP
- phage ELISA signal ratio [1]: 5.82

Binder: ARTWYMHQQEAMADQK
- phage ELISA signal ratio [2]: 26.3

Binder: DMWAMWHEWVEQEPQD
- phage ELISA signal ratio [3]: 2.88

Binder: MDWLDLAGQESLFPLW
- phage ELISA signal ratio [4]: 17.1

Binder: DYMSTLFDSIPTHVST
- phage ELISA signal ratio [1]: 8.28

Binder: PSPQPWWTDWHAEWVN
- phage ELISA signal ratio [5]: 16.1

Binder: FDSYWEAAFDQLQMAE
- phage ELISA signal ratio [3]: 7.17

Binder: PQSLQEAMVVWQTWSG
- phage ELISA signal ratio [5]: 21.6

Binder: RTEYLNWQEHRTVSKE
- phage ELISA signal ratio [2]: 11

Binder: MPEYWVDWHMEYVQEM
- phage ELISA signal ratio [6]: 28.1

Binder: QQVFQDHSNHQMMISR
- phage ELISA signal ratio [2]: 14

Binder: WHWPELQDLMSIGMDE
- phage ELISA signal ratio [3]: 2.99

Binder: SARTGYDNYLKPSSQQ
- phage ELISA signal ratio [2]: 22

Binder: SQAMDLNAGWPWDIVM
- phage ELISA signal ratio [1]: 8.17

Binder: HPPWWEPWHVEFLLQD
- phage ELISA signal ratio [7]: 22.7

Binder: GDVSNLSEAMELWRSW
- phage ELISA signal ratio [4]: 17.6

Binder: AARTQWYLAAVAEQAP
- phage ELISA signal ratio [2]: 12.9

Binder: EPHMLYDMWREWVTAD
- phage ELISA signal ratio [1]: 3.14

Binder: DFMSDMFLQQLDTVGL
- phage ELISA signal ratio [3]: 7.8

Binder: IKETAHMDERPKMISR
- phage ELISA signal ratio [2]: 15.8

Binder: PALSDVWDSIPLEFAW
- phage ELISA signal ratio [3]: 6.43

Binder: GAARTQGVEWHSQHSH
- phage ELISA signal ratio [2]: 14.9

Binder: RWEPHAWQADQVEATK
- phage ELISA signal ratio [2]: 14

Binder: QNIEFVWWHKEWLENQ
- phage ELISA signal ratio [7]: 15.1
- phage ELISA signal ratio [6]: 6.38

Binder: PEQERINRKTYQMVSR
- phage ELISA signal ratio [2]: 13

Binder: VPSLVMPQDQPVMVSR
- phage ELISA signal ratio [2]: 12.8

Binder: VEYLDLANFDPMAGKW
- phage ELISA signal ratio [4]: 26.2

Binder: SARSEPYPSTNFTWTH
- phage ELISA signal ratio [2]: 25.7

Binder: RPAWMDSATWLMIQEW
- phage ELISA signal ratio [7]: 22

Binder: DWFSSIIEAERQPVAD
- phage ELISA signal ratio [3]: 5.4

Binder: HKMEPWYTDWHADFLM
- phage ELISA signal ratio [7]: 9.61

Binder: VVFSDYWVDWHVEYMG
- phage ELISA signal ratio [7]: 11.9

Binder: EYHPRWGYIMAQASDS
- phage ELISA signal ratio [2]: 11

Binder: DMWSQWEEWNAVMPWE
- phage ELISA signal ratio [3]: 9.73

Binder: GRWVPWDQNVTTSDES
- phage ELISA signal ratio [2]: 23.4

Binder: SARTSHWVPMEWNHLQ
- phage ELISA signal ratio [2]: 14

Binder: WEAIWDDMLTVQMPMA
- phage ELISA signal ratio [3]: 5

Binder: ETQDPPEVRQYTMVSR
- phage ELISA signal ratio [2]: 13.8

Binder: NARTDAWWSQQSLQQH
- phage ELISA signal ratio [2]: 9.86

Binder: KKPVPMRWEHTYTETM
- phage ELISA signal ratio [2]: 20.2

Binder: QRTMAWKSENHLMPHS
- phage ELISA signal ratio [2]: 16.4

Binder: GRWVPVQDVPRFEIED
- phage ELISA signal ratio [2]: 19

Binder: RTDPEQYQRTMMVPRG
- phage ELISA signal ratio [2]: 12.1

Binder: VKSYYTTWHVQWLMDW
- phage ELISA signal ratio [6]: 6.31

Binder: YMQNLDTQWMLWLQGP
- phage ELISA signal ratio [8]: 9.78

Binder: HQQGDDWVIAEIPPFR
- phage ELISA signal ratio [5]: 19.8

Binder: SLEWLDLAQWTDPHQR
- phage ELISA signal ratio [4]: 19.8

Binder: FELAGRWEPLMMYEWV
- phage ELISA signal ratio [2]: 12.8

Binder: PRYKPHNRTEPVPLMA
- phage ELISA signal ratio [2]: 18.7

Binder: VWPMPQTWAEWQDLLA
- phage ELISA signal ratio [7]: 17.7

Binder: QIWSLWVEGMMYQPDN
- phage ELISA signal ratio [3]: 2.75

Binder: EWSVWDHVPRDWQTVG
- phage ELISA signal ratio [8]: 17.7

Binder: RTEPYVHQQPTPQAPA
- phage ELISA signal ratio [2]: 12.4

Binder: QRTMAWKSEDHLMPQS
- phage ELISA signal ratio [2]: 14.9

Binder: LEWLDLAQWHGGENSR
- phage ELISA signal ratio [4]: 21

Binder: EHPHYWTPWHVDYMLR
- phage ELISA signal ratio [6]: 4.41

Binder: AARTHAQEYHKGIMAS
- phage ELISA signal ratio [2]: 21.6

Binder: GLHQLDWLDLADIYPK
- phage ELISA signal ratio [4]: 18.7
